Hits are enriched below; roughly 12% of the tested compounds scored in any of these assays.
L3MBTL1 block = L3MBTL1 (human) inhibition | Q9Y468 | AlphaScreen L3MBTL1–H3K9me1 peptide binding | Potency, µM (top dose mostly 57.1 µM), for the others: at the highest dose activity, negative = inhibition, usual class: inhibitors | hit rate 0.66% among 230,000 | AID 485360; further: on the % scale 0 is the no-effect control and ±100 the full control effect; nearly all actives have a fitted effect of over 60% in size
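First, the protein-peptide complex forms for 30 min at room temperature (L3MBTL1 50 nM, biotinylated H3K9me1 peptide 75 nM). Next, compounds are pin-transferred and incubated 30 min. Finally, AlphaScreen beads are added and read after 30 min.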
G9a inh = blocks human histone lysine methyltransferase G9a; Q96KQ7; hit rate 8.8% among 350,000; Potency, µM (top dose mostly 102 µM), for the others: at the highest dose activity, negative = inhibition, hits mostly inhibitors; G9a H3K9 monomethylation, AlphaScreen, 2 h; further: on the % scale 0 is the no-effect control and ±100 the full control effect; nearly all actives have a fitted effect of over 75% in size
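Chemiluminescent proximity detection of H3K9 monomethylation, read after 10 min bead incubation in the dark. Reaction: 20 nM G9a, 500 nM biotin-H3K9 peptide, 20 uM SAM cofactor, 2 h, room temperature, following 15 min enzyme-compound preincubation.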
JMJD2A Tudor inh = JMJD2A Tudor domain (human) inhibition; AID 504339; AlphaScreen JMJD2A-Tudor / H3K4me3 peptide binding; O75164; Potency, µM (doses to about 114 µM), for inactives: top-dose activity change, negative = inhibition, usual class: inhibitors; hit rate 4.4% among 390,000; further: on the % scale 0 is the no-effect control and ±100 the full control effect; nearly all actives have a fitted effect of over 50% in size
Target sequence (O75164 whole entry, looked up, the tested form may be a part): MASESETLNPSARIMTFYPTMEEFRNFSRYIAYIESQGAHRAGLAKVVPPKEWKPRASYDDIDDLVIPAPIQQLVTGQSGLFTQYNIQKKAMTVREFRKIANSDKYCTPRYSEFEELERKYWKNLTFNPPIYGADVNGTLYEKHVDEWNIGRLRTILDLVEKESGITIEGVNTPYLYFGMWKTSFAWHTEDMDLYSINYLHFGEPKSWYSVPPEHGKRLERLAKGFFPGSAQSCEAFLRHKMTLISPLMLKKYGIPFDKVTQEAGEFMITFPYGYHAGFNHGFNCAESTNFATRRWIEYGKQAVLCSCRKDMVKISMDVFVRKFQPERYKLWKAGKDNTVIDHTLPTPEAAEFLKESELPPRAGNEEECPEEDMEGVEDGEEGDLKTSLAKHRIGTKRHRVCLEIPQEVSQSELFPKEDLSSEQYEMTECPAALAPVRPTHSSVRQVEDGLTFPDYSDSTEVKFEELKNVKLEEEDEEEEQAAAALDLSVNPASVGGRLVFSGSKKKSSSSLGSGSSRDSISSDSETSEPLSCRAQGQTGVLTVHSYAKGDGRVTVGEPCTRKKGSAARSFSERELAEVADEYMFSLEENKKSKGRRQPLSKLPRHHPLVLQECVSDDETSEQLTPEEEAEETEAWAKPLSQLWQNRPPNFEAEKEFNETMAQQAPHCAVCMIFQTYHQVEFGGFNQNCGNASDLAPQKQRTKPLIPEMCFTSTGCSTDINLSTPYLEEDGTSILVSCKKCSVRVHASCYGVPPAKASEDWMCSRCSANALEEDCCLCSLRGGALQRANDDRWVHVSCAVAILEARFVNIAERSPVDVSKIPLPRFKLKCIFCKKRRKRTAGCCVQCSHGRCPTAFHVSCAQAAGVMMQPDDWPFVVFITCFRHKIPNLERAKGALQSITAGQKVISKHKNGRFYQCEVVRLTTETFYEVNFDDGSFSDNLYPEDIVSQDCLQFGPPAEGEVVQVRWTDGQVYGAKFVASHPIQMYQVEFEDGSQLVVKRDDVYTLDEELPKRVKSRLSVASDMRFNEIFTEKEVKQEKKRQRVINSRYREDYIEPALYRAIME
Sfp inh = blocks B. subtilis Sfp PPTase activity; Potency, µM, without a hit: largest response in the series, negative = inhibition, actives largely listed as inhibitors; Biochemical Sfp PPTase activity, qHTS; hit rate 3.5% among 310,000;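 further: the enzyme is Sfp with the accession as filed and its product quenches rhodamine fluorescence; 0% = enzyme reaction without inhibitor and -100% = no enzyme wells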
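Sfp 15 nM + cpd, 15 min RT; start w/ rhodamine-CoA 5 uM, BHQ-2-YbbR 12.5 uM (final); 50 mM Hepes pH 7.6, 10 mM MgCl2, 0.01% NP-40, 0.01% BSA; read 525/598 nm at 0 and 30 min.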
BAZ2B block = BAZ2B (human) inhibition; Q9UIF8; hit rate 4.4% among 360,000; AlphaScreen BAZ2B-H3K14Ac peptide displacement; Potency, µM (top dose mostly 114 µM), for inactives: at the highest dose activity change, negative = inhibition, most hits filed as inhibitors; further: on the % scale 0 is the no-effect control and ±100 the full control effect; nearly all actives have a fitted effect of over 60% in size
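BAZ2B (50 nM) with biotin-H3(5-23)K14Ac peptide (50 nM) in PBS pH 7.4, 0.01% Tween-20, preformed 30 min, then compound 30 min at room temperature; top concentration 110uM. AlphaScreen streptavidin donor/nickel chelate acceptor beads (10 ug/mL final), 20 min dark, signal read.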
HP1b binding inh = blocks HP1-beta chromodomain binding to methylated histone tails | P83916 | AlphaScreen HP1-beta / biotin-H3K9me3 peptide binding | Potency, µM (doses to about 114 µM), for inactives: at the top dose activity change, negative = inhibition, actives largely listed as inhibitors | hit rate 0.56% among 390,000; further: nearly all actives have a fitted effect of over 70% in size
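Compound inhibition of the preformed complex between 50 nM HP1-beta and 50 nM biotinylated H3K9me3 peptide was read by AlphaScreen. Buffer was PBS pH 7.4 with 0.01% Tween-20. Incubations ran 30 min at room temperature, with 10 ug/mL donor/acceptor beads.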
Active calls of the source: *; [ ] = remark or other dose. The call rests on the fitted dose curve; in most records, active means well fitted curve in the direction sought with a large enough effect; inconclusive means small, poorly fitted or top-dose-only effect, or another doubt; inactive means no such curve, though single readings can be large; an effect the other way counts as inactive or inconclusive. Potency means the concentration at half of the fitted maximal effect.

Screening Cc1cc(O)c(C(=O)/C=C/c2ccccc2O)c(=O)o1 returned G9a inh 50µM*, JMJD2A Tudor inh inconclusive, Sfp inh -14%, BAZ2B block inconclusive and HP1b binding inh 2%.
`O=C(CN1CCCCC1)Nc1ccccc1NC(=O)CN1CCCCC1` gave L3MBTL1 block 5%, G9a inh -39%, JMJD2A Tudor inh 16%[57.1 µM], Sfp inh 1%, BAZ2B block 5% and HP1b binding inh 19%.
Cc1c(NC(=O)C(C)OC(=O)/C=C/c2ccco2)c(=O)n(-c2ccccc2)n1C (centres undefined) was read as L3MBTL1 block -3%, G9a inh inconclusive, JMJD2A Tudor inh 20µM*, Sfp inh -4%, BAZ2B block 50µM* and HP1b binding inh 45µM*.
For CCN(C(=O)CSc1nc2ccccc2n1Cc1ccc(F)cc1Cl)c1ccccc1 the results were G9a inh -8%[12.7 µM], JMJD2A Tudor inh -7%, BAZ2B block -33% and HP1b binding inh 28%.
Screening Cc1ccc(Cl)cc1N1CCN(C(=O)c2cn(C)c3ccc(S(=O)(=O)N4CCC(C)CC4)cc3c2=O)CC1 returned G9a inh 9%[59 µM], JMJD2A Tudor inh -4% and HP1b binding inh 35%.
For Cc1ccc(C)c(Cn2c3ccccc3c3cnn(CC(=O)NC4CCC(C)CC4)c(=O)c32)c1 (centres undefined) the results were G9a inh -14%[59 µM], JMJD2A Tudor inh -25%, BAZ2B block -12% and HP1b binding inh -7%.
Screening C/C(=N\NC(=S)NCCc1ccccc1)c1cccc(Br)c1 returned L3MBTL1 block -2%[11.4 µM], G9a inh -37%, JMJD2A Tudor inh -22%, Sfp inh -3%, BAZ2B block 40µM* and HP1b binding inh -14%.
For O=C(O)c1ccccc1-c1ncc(-c2ccccc2)o1 the results were JMJD2A Tudor inh -7% and HP1b binding inh 10%.
For Cc1cc(C)cc(NC(=O)Cn2c(=O)n(C(C)C)c(=O)c3oc4ccccc4c32)c1 the results were G9a inh 5%[59 µM], JMJD2A Tudor inh 8%, BAZ2B block -12% and HP1b binding inh 23%.
For CCN(CC)c1ccc(/C=N/NC(=O)CNC(=O)c2ccc3c(c2)OCCO3)cc1 the results were G9a inh 45µM*, JMJD2A Tudor inh -33%, Sfp inh 4%, BAZ2B block -31% and HP1b binding inh 0%.
Screening Cc1cc2n(n1)CCCN2C(=O)Nc1ccccc1C(F)(F)F returned G9a inh -2%[59 µM], JMJD2A Tudor inh 8%, BAZ2B block 4%[57.1 µM] and HP1b binding inh 39%.
Screening CC(C)C[C@H](N)C(=O)N[C@H](C(=O)N[C@H](C(=O)N[C@@H](Cc1ccc(O)cc1)C(=O)N1CCC[C@H]1C(=O)N[C@@H](Cc1c[nH]c2ccccc12)C(=O)N[C@H](C(=O)N[C@@H](CCC(N)=O)C(=O)N[C@@H](CCCN=C(N)N)C(=O)O)[C@@H](C)O)C(C)C)C(C)C returned G9a inh 39%[59 µM] and Sfp inh -5%.
Screening COCCn1c(SCc2ccccc2)nc2c1c(=O)[nH]c(=O)n2C returned G9a inh 25%[2.33 µM], JMJD2A Tudor inh -23%, Sfp inh 5%, BAZ2B block 8% and HP1b binding inh -4%.
`O=C(NC1CCCc2ccccc21)c1cc(Cl)ccn1` (centres undefined) gave G9a inh 25µM*, JMJD2A Tudor inh 30%, Sfp inh -27%, BAZ2B block 2% and HP1b binding inh 3%.
For COc1ccccc1Cn1c(C2CC(=O)N(c3ccccc3OC)C2)nc2ccccc21 (centres undefined) the results were G9a inh -32%[59 µM], JMJD2A Tudor inh -20%, BAZ2B block -16% and HP1b binding inh 17%.
Screening CCOC(=O)N1CCN(C(=O)Cc2cccc3ccccc23)CC1 returned L3MBTL1 block -3%, G9a inh inconclusive, JMJD2A Tudor inh -5%, Sfp inh 11%, BAZ2B block -24% and HP1b binding inh 33%.
For COc1cccc(C2CC(c3ccc(C)cc3)=NN2C(=O)c2ccccc2F)c1OC (centres undefined) the results were G9a inh 22%, JMJD2A Tudor inh -27%, Sfp inh -4%, BAZ2B block -7% and HP1b binding inh 20%.
COc1ccc(/C=C2\SC(=O)N(CC(=O)Nc3ccc(O)cc3)C2=O)cc1OC was read as G9a inh 24%, JMJD2A Tudor inh -3%, Sfp inh -2%, BAZ2B block 6% and HP1b binding inh 11%.
Screening COc1cc(-c2nc3ccc(N4CCN(C)CC4)cc3[nH]2)cc(OC)c1OC returned L3MBTL1 block -12%, G9a inh 40µM*, JMJD2A Tudor inh -5%, Sfp inh -9%, BAZ2B block -35% and HP1b binding inh 5%.
